Results from ChEMBL document CHEMBL4296182, “CO-ADD screening of NIH NCI Diversity Set V”.
Entries with a potency or affinity are not part of this list.

Each compound was assayed on Candida albicans. Settings: 20 µM.

Compound | Inhibition [%]
NC(=O)C1=CC2C3C=CC2(O)C(=O)OC3O1 (stereo not drawn) | 3.39
CC12C(=O)N(c3nccs3)C(=O)C1(C)C1CCC2O1 (stereo not drawn) | 2.65
O=C(O)c1nn(-c2ccccc2-c2nnc(O)nc2O)c(=O)[nH]c1=O | 1.7
Cc1ccc(/N=N/c2ccc(N)cc2C)c(S(N)(=O)=O)c1 | 2.21
CCCN=C(S)Nc1ccccc1 | 4.15
O=C(N(c1ccccc1)c1ccccc1)N(c1ccccc1)c1ccccc1 | 9.21
Clc1[nH]cnc2nccc1-2 | 1.22
COc1ccc(OC)c(NC(=O)c2cc3oc4ccccc4c3cc2O)c1 | -3.33
Cc1nc(Br)c(Br)c(C)c1Br | 4.5
COc1ccc(C(=S)N2CCN(c3ccccc3C)CC2)cc1 | 24.1
Nc1ccc(NC(=O)Nc2ccc(N)cc2)cc1 | -2.34
c1ccc2[nH]c(-c3ccncc3)nc2c1 | -0.07
CCOC(=O)Nc1c(Cl)n(C)c(=O)n(C)c1=O | 6.3
CC(NC(=O)c1ccc(Cl)c(Cl)c1)c1ccc(-c2ccccc2)cc1 (stereo not drawn) | -5.14
Oc1ccc(Nc2ccc3ccccc3c2)cc1 | 3.31
CCN(CC)C(=O)Cn1ccc(NC(C)=O)nc1=O | 0.38
Cc1ccn(C)c(=N)c1 | 2.59
NC(=O)c1nnsc1-c1ccc(-c2snnc2C(N)=O)cc1 | -1.56
Cc1cc(N2CCOCC2)nc(N2CCOCC2)n1 | 1.08
N#Cc1c(N)nc(N)nc1Nc1ccc(Br)cc1 | 2.67

Compound | Inhibition [%]
COc1ccc2c(c1)CCCN2C(=N)Nc1ccc(Cl)cc1 | 3.95
C=CCNC(S)=NCC | 0.61
Nc1nc(O)c2ncn(C3CCCC3)c2n1 | -0.06
COC(=O)Cc1[nH]c(O)nc1C(=O)OC | -0.45
Cc1cn(C2CC(O)C(CO)O2)c(=O)n(Cc2ccccc2)c1=O (stereo not drawn) | 1.89
Cc1cccnc1N=C(S)Nc1ncccc1C | 3.55
N#Cc1nnn(-c2ccc(Cl)cc2)c1N | 0.88
Nc1n[nH]c(CO)n1.O=C(O)CO | 0.2
CS(=O)(=O)O.OC(c1cc(C(F)(F)F)nc2c(Cl)cc(Cl)cc12)C1CCCCN1 (stereo not drawn) | 1
Cc1cc(NC(=O)NC(=O)c2ccccc2NC(=O)C(C)N)ccc1Oc1ncc(Br)cn1.Cl (stereo not drawn) | -1.4
C=C1CC2(OC1=O)c1ccccc1CCc1ccccc12 | 10.3
CC(=O)/C=C(\C)Nc1ccccc1O | 1.01
CCCOc1ccc(-c2nc(-c3ccc(N)cc3)cs2)cc1 | 5.55
Clc1nnc(NC2CCCCC2)c(Cl)c1Cl | 27.2
Clc1ccc(-c2nc(-c3cc4cc(Cl)ccc4o3)cs2)cc1 | 1.45
CC(=O)Nc1c(C)cc(OCC(=O)O)cc1C | 1.74
CN(C)N1C(=O)c2c(Cl)c(Cl)c(Cl)c(Cl)c2C1=O | 1.54
CCCCCCCCCCC(C(=O)O)C1(C(=O)O)CCC(=O)O1 (stereo not drawn) | 8.22
Cc1ccc(Nc2c(O)ncnc2O)cc1C | 0.31

The compounds below were run on Cryptococcus neoformans. Settings: Concentration 20 uM; ASSAY_TEST Inhibition of Fungal Growth; detection method Resazurin; Absorption (OD600-OD570); plate type 384well; NBS; CORNING #3640.

Compound | Inhibition [%]
NC(=O)C1=CC2C3C=CC2(O)C(=O)OC3O1 (stereo not drawn) | 2.22
CC12C(=O)N(c3nccs3)C(=O)C1(C)C1CCC2O1 (stereo not drawn) | -13.24
O=C(O)c1nn(-c2ccccc2-c2nnc(O)nc2O)c(=O)[nH]c1=O | 4.78
Cc1ccc(/N=N/c2ccc(N)cc2C)c(S(N)(=O)=O)c1 | -0.55
CCCN=C(S)Nc1ccccc1 | 1.71
O=C(N(c1ccccc1)c1ccccc1)N(c1ccccc1)c1ccccc1 | -13.12
Clc1[nH]cnc2nccc1-2 | -2.5
COc1ccc(OC)c(NC(=O)c2cc3oc4ccccc4c3cc2O)c1 | -0.7
Cc1nc(Br)c(Br)c(C)c1Br | -9.77
COc1ccc(C(=S)N2CCN(c3ccccc3C)CC2)cc1 | -16.11
Nc1ccc(NC(=O)Nc2ccc(N)cc2)cc1 | -9.22
c1ccc2[nH]c(-c3ccncc3)nc2c1 | -8.67
CCOC(=O)Nc1c(Cl)n(C)c(=O)n(C)c1=O | 20.83
CC(NC(=O)c1ccc(Cl)c(Cl)c1)c1ccc(-c2ccccc2)cc1 (stereo not drawn) | -10.74
Oc1ccc(Nc2ccc3ccccc3c2)cc1 | -6.09
CCN(CC)C(=O)Cn1ccc(NC(C)=O)nc1=O | -8.8
Cc1ccn(C)c(=N)c1 | -0.88
NC(=O)c1nnsc1-c1ccc(-c2snnc2C(N)=O)cc1 | -13.62
Cc1cc(N2CCOCC2)nc(N2CCOCC2)n1 | -7.95
N#Cc1c(N)nc(N)nc1Nc1ccc(Br)cc1 | -16.04

Compound | Inhibition [%]
COc1ccc2c(c1)CCCN2C(=N)Nc1ccc(Cl)cc1 | 6.87
C=CCNC(S)=NCC | -1.87
Nc1nc(O)c2ncn(C3CCCC3)c2n1 | -9.03
COC(=O)Cc1[nH]c(O)nc1C(=O)OC | -7.96
Cc1cn(C2CC(O)C(CO)O2)c(=O)n(Cc2ccccc2)c1=O (stereo not drawn) | -13.31
Cc1cccnc1N=C(S)Nc1ncccc1C | -10.6
N#Cc1nnn(-c2ccc(Cl)cc2)c1N | -4.67
Nc1n[nH]c(CO)n1.O=C(O)CO | -5.13
CS(=O)(=O)O.OC(c1cc(C(F)(F)F)nc2c(Cl)cc(Cl)cc12)C1CCCCN1 (stereo not drawn) | -0.51
Cc1cc(NC(=O)NC(=O)c2ccccc2NC(=O)C(C)N)ccc1Oc1ncc(Br)cn1.Cl (stereo not drawn) | -7.47
C=C1CC2(OC1=O)c1ccccc1CCc1ccccc12 | -9.88
CC(=O)/C=C(\C)Nc1ccccc1O | 2.5
CCCOc1ccc(-c2nc(-c3ccc(N)cc3)cs2)cc1 | -3.2
Clc1nnc(NC2CCCCC2)c(Cl)c1Cl | -9.26
Clc1ccc(-c2nc(-c3cc4cc(Cl)ccc4o3)cs2)cc1 | -4.29
CC(=O)Nc1c(C)cc(OCC(=O)O)cc1C | -9.89
CN(C)N1C(=O)c2c(Cl)c(Cl)c(Cl)c(Cl)c2C1=O | 46.33
CCCCCCCCCCC(C(=O)O)C1(C(=O)O)CCC(=O)O1 (stereo not drawn) | -9.1
Cc1ccc(Nc2c(O)ncnc2O)cc1C | 16.78
